The source of these data is PubChem BioAssay (NCATS).

The structures appear in SMILES notation. Records with an inconclusive call do not appear. Unmarked numbers belong to inactive results. Active and inactive are the calls of the source. Calls follow the shape of the dose curve; as a rule, active = well fitted cell-killing curve with a large enough effect; inconclusive = small, poorly fitted or top-dose-only effect, or effect the other way; inactive = flat fitted curve, though single readings scatter.
% is scaled to controls: 0 for no effect and ±100 for the full control effect; potency is read from the fitted curve at half-maximal effect.

One experiment relates to Hek293T. Briefly: Primary qHTS to identify gynecologic anti-cancer compounds using libraries of approved drugs and bioactive compounds (AID 1345084). Also: nearly all actives have a fitted effect of over 55% in size. As to conditions: Gynecologic cancer cell panel viability, ATPlite luminescence, 48 h, control line for the selectivity index; series mostly up to 57.5 µM; activity change, negative = cytotoxicity: at the top concentration. Summed up:
(§1)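 Cell viability after 48 h drug treatment, ATPlite luminescence readout; five doses.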
Regarding `CC(=O)c1ccc2c(c1)N(CCCN1CCC(CCO)CC1)c1ccccc1S2`, the “activity change, negative = cytotoxicity” value is -2.26%.
For `C#C[C@]1(OC(C)=O)CC[C@H]2[C@@H]3CCC4=C[C@@H](OC(C)=O)CC[C@@H]4[C@H]3CC[C@@]21C`, the “activity change, negative = cytotoxicity” value was -9.71%.
In the case of `CC(C)(C(=O)c1cccnc1)c1cccnc1`, the “activity change, negative = cytotoxicity” value was 8.56%.
In the case of `C[C@]12CCC(=O)C=C1[C@@H]1C[C@@H]1[C@H]1[C@@H]3[C@@H]4C[C@@H]4[C@@]4(CCC(=O)O4)[C@@]3(C)CC[C@@H]12`, the “activity change, negative = cytotoxicity” value was -9.89%.
In the case of `CCCCCCCCCCCCCCCCOP(=O)([O-])OCC[N+](C)(C)C`, the “activity change, negative = cytotoxicity” value was -2.48%.
`C[n+]1c2cc(N)ccc2cc2ccc(N)cc21` (tested in a mixture with another compound): the Potency is 10 µM (active).
Take `CN1CCN(CCCN2c3ccccc3Sc3ccc(S(=O)(=O)N(C)C)cc32)CC1`: the “activity change, negative = cytotoxicity” value was -15.5%.
Consider `Cc1c(C)n(CCN(C)C)c2ccc(C(=O)OCCN(C)C)cc12`, for which the “activity change, negative = cytotoxicity” value is 8.9%.
As for `O=C(N/N=C/c1ccccc1O)c1ccncc1`, the “activity change, negative = cytotoxicity” value was -22.6%.
Still for that read-out and setting: as for `COc1cc2c(cc1OC)C(=O)C(CC1CCN(Cc3ccccc3)CC1)C2` (stereo unspecified), the figure is -14.2%.
As for `Nc1ccn([C@@H]2O[C@H](CO)[C@@H](O)C2(F)F)c(=O)n1`, the Potency result was “inactive”.
For `CCN(CC)C(=O)/C(C#N)=C/c1cc(O)c(O)c([N+](=O)[O-])c1`, the “activity change, negative = cytotoxicity” value is -7.84%.
Take `O=C(CCCN1CCC(O)(c2ccc(Br)cc2)CC1)c1ccc(F)cc1`: the “activity change, negative = cytotoxicity” value was -3.92%.
Regarding `CCC(C(=O)OCCN(CC)CC)c1ccccc1` (stereo unspecified), the “activity change, negative = cytotoxicity” value was 3.91%.

The subject of the next experiment is JEG-3. The description is as above. The following applies: Gynecologic cancer cell panel viability, ATPlite luminescence, 48 h; series mostly up to 57.5 µM; activity change, negative = cytotoxicity: at the top concentration. A digest of the protocol: as §1
Consider `CN=C(NC#N)NCCSCc1csc(N=C(N)N)n1`, for which the “activity change, negative = cytotoxicity” value is -2.72%.
Same read-out and setting: in the case of `CCCCOc1ccc(C(=O)CCN2CCCCC2)cc1` it was -1.05%; in that of `CC(=O)c1ccc2c(c1)N(CCCN1CCC(CCO)CC1)c1ccccc1S2`, -7.83%.
On to `Oc1c(I)cc(Cl)c2cccnc12`, for which the “activity change, negative = cytotoxicity” value was -29.1%.
Same read-out and setting: as for `COc1c2occc2c(OC)c2c(=O)cc(C)oc12`, the figure is 2.62%.
In the case of `C#C[C@]1(OC(C)=O)CC[C@H]2[C@@H]3CCC4=C[C@@H](OC(C)=O)CC[C@@H]4[C@H]3CC[C@@]21C`, the Potency entry was “inactive”.
In the case of `COc1ccc(OC)c(C(O)CNC(=O)CN)c1` (stereo unspecified), the “activity change, negative = cytotoxicity” value was -20.9%.
Turning to `c1ccc(-c2ccc(C(c3ccccc3)n3ccnc3)cc2)cc1` (stereo unspecified), the “activity change, negative = cytotoxicity” value was -16.9%.
Take `O=c1c(-c2ccccc2)c1-c1ccccc1`: the “activity change, negative = cytotoxicity” value is -18.8%.
For the compound `C[C@]12CCC(=O)C=C1[C@@H]1C[C@@H]1[C@H]1[C@@H]3[C@@H]4C[C@@H]4[C@@]4(CCC(=O)O4)[C@@]3(C)CC[C@@H]12`, the “activity change, negative = cytotoxicity” value is -13.5%.
On the same count and under the same terms, in the case of `CCCCCCCCCCCCCCCCOP(=O)([O-])OCC[N+](C)(C)C` it was -25.8%; in that of `CN(C)C(=S)SC(=S)N(C)C`, -5.13%; in that of `C=C(CC)C(=O)c1ccc(OCC(=O)O)c(Cl)c1Cl`, -22.2%.
Same read-out and setting: as for `CN1CCN(CCCN2c3ccccc3Sc3ccc(S(=O)(=O)N(C)C)cc32)CC1`, the figure is -4.95%; as for `O=C1[C@H]2CCCC[C@H]2C(=O)N1CCCCN1CCN(c2nsc3ccccc23)CC1`, 3.93%.
Still for that read-out and setting: as for `C[C@H](O)C(=O)Nc1c(I)c(C(=O)NC(CO)CO)c(I)c(C(=O)NC(CO)CO)c1I`, the figure is -2.87%; as for `Cc1c(C)n(CCN(C)C)c2ccc(C(=O)OCCN(C)C)cc12`, -19%; as for `O=C(N/N=C/c1ccccc1O)c1ccncc1`, -18.3%.
For the compound `CCN(CC)CCOc1ccc(C(O)(Cc2ccc(Cl)cc2)c2ccc(C)cc2)cc1` (stereo unspecified), the “activity change, negative = cytotoxicity” value is -26.1%.
For `CN(C/C=C/c1ccccc1)Cc1cccc2ccccc12`, the “activity change, negative = cytotoxicity” value is -7.12%.
On the same count and under the same terms, in the case of `COc1cc2c(cc1OC)C(=O)C(CC1CCN(Cc3ccccc3)CC1)C2` (stereo unspecified) it was -3.93%.
Take `Nc1ccn([C@@H]2O[C@H](CO)[C@@H](O)C2(F)F)c(=O)n1`: the Potency entry was “inactive”.
Regarding `c1ccc(OCc2ccc(CCCN3CCOCC3)cc2)cc1`, the “activity change, negative = cytotoxicity” value is -3.56%.
As for `Cc1cccn2c(=O)c(-c3nnn[nH]3)cnc12`, the “activity change, negative = cytotoxicity” value is 2.74% [at 25.3 µM].
The same measure, in the same setting: in the case of `CCN(CC)C(=O)/C(C#N)=C/c1cc(O)c(O)c([N+](=O)[O-])c1` it was 6.28%; in that of `O=C(CCCN1CCC(O)(c2ccc(Br)cc2)CC1)c1ccc(F)cc1`, -0.418%.
The same measure, in the same setting: as for `CCOc1ccc(Cc2nccc3cc(OCC)c(OCC)cc23)cc1OCC`, the figure is -6.45%.

The next experiment deals with OV90. The experiment is described as above. As to conditions: Gynecologic cancer cell panel viability, ATPlite luminescence, 48 h; series mostly up to 57.5 µM; activity change, negative = cytotoxicity: at the top concentration. A digest of the protocol: as §1
For the compound `CN=C(NC#N)NCCSCc1csc(N=C(N)N)n1`, the “activity change, negative = cytotoxicity” value is 5.21%.
For `CCCCOc1ccc(C(=O)CCN2CCCCC2)cc1`, the “activity change, negative = cytotoxicity” value is 3.28%.
Turning to `COc1c2occc2c(OC)c2c(=O)cc(C)oc12`, the “activity change, negative = cytotoxicity” value is 0.68%.
`C#C[C@]1(OC(C)=O)CC[C@H]2[C@@H]3CCC4=C[C@@H](OC(C)=O)CC[C@@H]4[C@H]3CC[C@@]21C`: the Potency entry is “inactive”.
Same read-out and setting: in the case of `COc1cccc2c1C(=O)c1c(O)c3c(c(O)c1C2=O)C[C@@](O)(C(C)=O)C[C@@H]3O[C@H]1C[C@H](N)[C@H](O)[C@H](C)O1` it was 1.26 µM (active); in that of `COCc1c(C(C)C)nc(C(C)C)c(/C=C/[C@@H](O)C[C@@H](O)CC(=O)O)c1-c1ccc(F)cc1`, 1.78 µM (active).
With `COc1ccc(OC)c(C(O)CNC(=O)CN)c1` (stereo unspecified), the “activity change, negative = cytotoxicity” value is -0.389%.
`CCCCC(CC)CN=C(N)NC(N)=NCCCCCCN=C(N)NC(N)=NCC(CC)CCCC` (stereo unspecified): the Potency is 20 µM (active).
As to `CC(C)(C(=O)c1cccnc1)c1cccnc1`, the “activity change, negative = cytotoxicity” value is -1.97%.
The same measure, in the same setting: as for `c1ccc(-c2ccc(C(c3ccccc3)n3ccnc3)cc2)cc1` (stereo unspecified), the figure is -8.71%.
As to `CCCCCCCCCCCCCCCCOP(=O)([O-])OCC[N+](C)(C)C`, the Potency was 25.1 µM (active).
The same measure, in the same setting: as for `CN(C)C(=S)SC(=S)N(C)C`, the figure is 7.94 µM (active).
With `C=C(CC)C(=O)c1ccc(OCC(=O)O)c(Cl)c1Cl`, the “activity change, negative = cytotoxicity” value is 12.2%.
`CCN(CC)CCOc1ccc(C(O)(Cc2ccc(Cl)cc2)c2ccc(C)cc2)cc1` (stereo unspecified): the Potency is 17.8 µM (active).
Consider `CN(C/C=C/c1ccccc1)Cc1cccc2ccccc12`, for which the “activity change, negative = cytotoxicity” value was -32.1%.
For `Cc1cccn2c(=O)c(-c3nnn[nH]3)cnc12`, the “activity change, negative = cytotoxicity” value was 1.31% [at 25.3 µM].
Regarding `CC(=O)N(O)CCCCCNC(=O)CCC(=O)N(O)CCCCCNC(=O)CCC(=O)N(O)CCCCCN`, the Potency was 6.31 µM (active).
Still for that read-out and setting: in the case of `CCCCCCCCCCCCCCCC[N+](C)(C)CC` it was 22.4 µM (active); in that of `CCOc1ccc(Cc2nccc3cc(OCC)c(OCC)cc23)cc1OCC`, 7.08 µM (active).
With `CCC(C(=O)OCCN(CC)CC)c1ccccc1` (stereo unspecified), the “activity change, negative = cytotoxicity” value is 4.76%.
